Source: PubChem BioAssay
Pf growth 48h = P. falciparum growth inhibition at 48 hours (one generation) | Potency, µM (top dose mostly 28.7 µM), for the others: at the highest dose activity change, negative = inhibition, usual class: inhibitors | AID 504832 | hit rate 5.9% among 310,000 | P. falciparum luciferase growth in erythrocytes, 48 h
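A one-generation exposure of luciferase-tagged malaria parasites in RPMI 1640/Albumax erythrocyte culture, 37 C and 5% CO2. Inhibition is inferred from decreased luminescence after adding detection reagent.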
AMA1-RON2 inh = inhibitors of Plasmodium falciparum AMA1-RON2 interaction; AlphaScreen AMA1-biotinylated RON2 peptide binding; Potency, µM (series often up to 58.2 µM), inactives show at the highest dose activity change, negative = inhibition, hits mostly inhibitors; hit rate 0.2% among 360,000; AID 720542;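 also: 0% = vehicle wells and -100% = peptide control; nearly all actives have a fitted effect of over 45% in size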
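AMA1 (3D7) with his tag at 25 nM final met compounds first, then biotinylated RON2 peptide at 25 nM; detection used donor plus acceptor beads, 10 µg/mL apiece, read by AlphaScreen after 30 min at room temperature.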
HCV inh = HCV inhibition; Huh7.5.1 HCVcc-Cre infection, luciferase reporter, 44 h; Potency, µM (top dose mostly 41.8 µM), inactives show top-dose activity change, negative = inhibition, actives largely listed as inhibitors; AID 651820; hit rate 3.4% among 340,000
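Cells seeded at 1,000/well and cultured 4 h, then compounds added followed by HCVcc-Cre virus (~0.5 moi). After 44 h further culture, luciferase substrate was added, plates held 15 min at room temperature, and luminescence read for 15 sec.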
Pf growth 96h = inhibits malaria parasite growth, 96 h. P. falciparum luciferase reporter growth, 96 h. Potency, µM (highest dose often 28.7 µM), for inactives: top-dose activity change, negative = inhibition, actives largely listed as inhibitors. hit rate 6.9% among 320,000. AID 504834
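Two-generation exposure (96 h) targets delayed-death phenotype. Reporter parasites carrying integrated firefly luciferase, in red cells at 2% hematocrit and 0.05% parasitemia final, kept at 37 C, 5% CO2; luminescence loss indicates inhibition.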
* hit, by the source's call. This is a sample that favours compounds with a hit; in the whole collection about 11% have one here. Calls follow the shape of the dose curve; as a rule, active = well fitted curve in the direction sought with a large enough effect; inconclusive = small, poorly fitted or top-dose-only effect, or another doubt; inactive = no such curve, though single readings can be large; an effect the other way counts as inactive or inconclusive. Unless noted, % is scaled to controls: 0 for no effect and ±100 for the full control effect; potency is read from the fitted curve at half-maximal effect.

CSCCC(C(=O)Nc1c(C)cccc1C)N1CCN(C/C=C/c2ccccc2)CC1 (centres undefined) was read as AMA1-RON2 inh -22.1%.
O=C(C1CCCN(S(=O)(=O)c2cccc3nonc23)C1)N1CCC(Cc2ccccc2)CC1 (centres undefined) was read as Pf growth 48h inconclusive, AMA1-RON2 inh -3.6%, HCV inh 6.9% and Pf growth 96h 3.4%.
For Cc1ccc(NC(=O)CCS(=O)(=O)c2cccc3nonc23)cc1Cl the results were Pf growth 48h -11.0%, AMA1-RON2 inh -14.9%, HCV inh -0.2% and Pf growth 96h 6.5%.
`CSc1nc(N)nc2c1ncn2CC(=O)NCCCc1ccccc1` gave AMA1-RON2 inh 8.9% and HCV inh inconclusive.
For O[C@@H]1CN(Cc2ccc(-n3cccn3)cc2)CC[C@H]1N1CCN(c2ccccc2F)CC1 the results were Pf growth 48h inconclusive, AMA1-RON2 inh -2.3%, HCV inh 8.91µM* and Pf growth 96h 10.4µM*.
CC(C)NC[C@@H](O)COc1cccc2ccccc12 was read as Pf growth 48h 9.28µM*, AMA1-RON2 inh 0.0%, HCV inh -14.1% and Pf growth 96h inconclusive.
For Clc1ccccc1N1CCN(Cc2c[nH]c3ccccc23)CC1 the results were AMA1-RON2 inh -20.0% and HCV inh -14.8%.
Screening CC(=O)c1cn(CC(=O)Nc2ccc(C)cc2C)c2ccccc12 returned Pf growth 48h inconclusive, AMA1-RON2 inh 0.4% and HCV inh 5.62µM*.
Screening CC(=O)Nc1ccc(NC(=O)c2cc(-c3cc(C)cc(C)c3O)n[nH]2)cc1 returned Pf growth 48h 11.7µM*, AMA1-RON2 inh 96.0%, HCV inh 8.91µM* and Pf growth 96h inconclusive.
Screening O=C(CCl)N(CCCNC(=O)C(F)(F)F)c1ccc([N+](=O)[O-])cc1 returned Pf growth 48h 9.28µM*, AMA1-RON2 inh 9.7%, HCV inh inconclusive and Pf growth 96h inconclusive.
Cc1cccc(C)c1OCc1cc(C(=O)NCC2COCCO2)no1 (centres undefined) was read as Pf growth 48h 17.6%, AMA1-RON2 inh -3.8%, HCV inh -0.1% and Pf growth 96h -4.7%.
Screening CCOc1ccc(CCNC(=O)Cn2cccc2C(=O)c2ccccc2C)cc1OCC returned Pf growth 48h inconclusive, AMA1-RON2 inh -12.1%, HCV inh inconclusive and Pf growth 96h -0.5%.
For COc1ccc(S(=O)(=O)N2c3ccccc3OCC2CC(=O)O)cc1 (centres undefined) the results were Pf growth 48h -10.8%, AMA1-RON2 inh 7.4%, HCV inh inconclusive and Pf growth 96h 15.7%.
`O=C(Nc1ccc(Cl)cc1)/C(=C/c1cccc(O)c1)c1nc2ccccc2s1` gave Pf growth 48h 9.28µM*, AMA1-RON2 inh -6.3%, HCV inh 12.6µM* and Pf growth 96h 4.15µM*.
For N#Cc1c(N)n(CCOC(=O)c2cccc([N+](=O)[O-])c2)c2nc3ccccc3nc12 the results were Pf growth 48h inconclusive, AMA1-RON2 inh 38.5%, HCV inh -16.2% and Pf growth 96h 8.28µM*.
For O=C(NC1CCN(S(=O)(=O)c2ccccc2)CC1)c1ccccc1 the results were Pf growth 48h 9.6%, AMA1-RON2 inh 1.1%, HCV inh -3.9% and Pf growth 96h 14.7µM*.
For Cc1cc(/C=N/NC(=O)c2ccncc2)c(C)n1-c1ccccc1 the results were Pf growth 48h 26.2%, AMA1-RON2 inh 63.0%, HCV inh inconclusive and Pf growth 96h inconclusive.
`O=C(CSC1=NNC(c2ccccn2)S1)Nc1cccc(Cl)c1` (centres undefined) gave Pf growth 48h inconclusive, AMA1-RON2 inh inconclusive, HCV inh 1.6% and Pf growth 96h inconclusive.
`Cc1ccc(/C=C/C(O)=C2/C(=O)N(C)C3(C)CC2c2ccccc2O3)cc1` (centres undefined) gave Pf growth 48h 11.7µM*, AMA1-RON2 inh 14.3%, HCV inh inconclusive and Pf growth 96h 11.8%.
CCOC(=O)c1c(NC(=O)CSc2nnc(-c3c[nH]c4ccccc34)n2CCOC)sc2c1CCCC2 was read as Pf growth 48h 7.38µM*, AMA1-RON2 inh -18.1%, HCV inh 11.2µM* and Pf growth 96h 9.28µM*.
Screening COc1cccc(OCCn2cc(C(C)=O)c3ccccc32)c1 returned Pf growth 48h 9.28µM*, AMA1-RON2 inh -0.8%, HCV inh inconclusive and Pf growth 96h inconclusive.
For COc1ccc(-n2nc(C(=O)c3cccs3)cc(-c3nc4ccccc4[nH]3)c2=N)cc1 the results were Pf growth 48h 3.29µM*, AMA1-RON2 inh 50.8%, HCV inh 11.2µM* and Pf growth 96h inconclusive.
